# Measured values: PubChem BioAssay AID588442 (The Scripps Research Institute Molecular Screening Center, 2011)
# Results with a measured potency or affinity are listed apart. Some compounds were tested as several samples or in several runs, with calls that do not always agree. A number with no mark means an inactive call. Active and inactive are the calls of the source.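 How the source made its calls: active means EC50 of 10 µM or lower; inactive means EC50 above 10 µM or not measured.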
# Test: optical interference in Abeta FP readout, dose response, artefact control for IDE activator project, biochemical, fluorescence polarization (AID 588442)
# Conditions: FP artifact counterscreen, fluorescein-Abeta, no enzyme activity
row,SMILES,EC50
1,C#CCOCCOCCOCCNc1nc(N2CCN(C(=O)CCCCCCCCCCNC(=O)[C@H]([C@@H](C)CC)n3cc(CCCCN=C(N)N)nn3)CC2)nc(N2CCN(C(=O)CCCCCCCCCCNC(=O)[C@@H]([C@H](C)O)n3cc(C)nn3)CC2)n1,> 54.7 µM
2,C[n+]1c2cc(N)ccc2cc2ccc(N)cc21,0.576 µM (active)
3,C#CCOCCOCCOCCNc1nc(N2CCN(C(=O)CCCCCCCCCCNC(=O)[C@@H](CCSC)n3cc(CCO)nn3)CC2)nc(N2CCN(C(=O)CCCCCCCCCCNC(=O)[C@H](CO)n3cc(CCCCCN)nn3)CC2)n1,> 56 µM
4,C#CCOCCOCCOCCNc1nc(N2CCN(C(=O)CCCCCCCCCCNC(=O)[C@H](CCCCN)n3cc(CCO)nn3)CC2)nc(N2CCN(C(=O)CCCCCCCCCCNC(=O)[C@H](CCCN=C(N)N)n3cc(C[C@@H](C)CC)nn3)CC2)n1,> 55.9 µM
